Only some compounds are listed: those with a hit (about 1.4% of all), similar ones and a draw of the others.
LYPLA1 inh: counter-screen for PME1 inhibitors: inhibitors of human LYPLA1. inhibition, % at 5.9 µM. actives 0.16% (n = 320,000). recombinant LYPLA1, FP-Rh probe fluorescence polarization. AID 2174. O75608;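 active = inhibition above the mean of all tested compounds plus 3 SD, set per campaign, cut at about 14% in these data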;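 also: inhibitors block serine hydrolase probe labeling of LYPLA1 so polarization falls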
Target sequence (O75608 whole entry, looked up): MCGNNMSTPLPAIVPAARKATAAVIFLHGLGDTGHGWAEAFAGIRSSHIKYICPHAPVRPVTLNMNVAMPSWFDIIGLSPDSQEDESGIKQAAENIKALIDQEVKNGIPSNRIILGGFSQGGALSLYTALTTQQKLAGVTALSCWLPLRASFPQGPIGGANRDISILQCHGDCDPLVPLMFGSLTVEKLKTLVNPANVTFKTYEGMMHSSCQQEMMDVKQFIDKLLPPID
LYPLA2 counter: counter-screen for PME1 inhibitors: inhibitors of human LYPLA2. O95372. recombinant LYPLA2, FP-Rh probe fluorescence polarization. inhibition, % at 5.9 µM. actives 0.38% (n = 320,000). AID 2177;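 active = inhibition above the screen-wide mean plus 3 SD, limit set per campaign, cut at about 26% in these data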
Target sequence (O95372 whole entry, looked up): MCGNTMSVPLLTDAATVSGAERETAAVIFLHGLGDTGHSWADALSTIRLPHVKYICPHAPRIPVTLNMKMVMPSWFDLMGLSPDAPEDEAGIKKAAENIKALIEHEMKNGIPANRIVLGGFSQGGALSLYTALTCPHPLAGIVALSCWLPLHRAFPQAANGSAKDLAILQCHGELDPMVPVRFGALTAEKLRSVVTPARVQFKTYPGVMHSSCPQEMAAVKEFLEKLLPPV
EBNA-1 inhibitor: blocks EBNA-1 binding to DNA; EBNA-1 DNA binding, fluorescence polarization; actives 0.34% (n = 300,000); AID 1950; inhibition, % at 14.8 µM; in the data active = inhibition above about 28%
LANA-H2B inh: blocks KSHV LANA binding to histone H2A/H2B. inhibition, % (test concentration not listed). AID 2629. cell-free LANA-H2A/H2B peptide, fluorescence polarization. actives 0.6% (n = 320,000). Q9QR71; in the data active = inhibition mostly above about 10%, no sharp cut-off; inactive = mostly below about 6.7%
ZTA DNA inh: ZTA (EBV) inhibition in EBNA-1 counter-screen | actives 0.15% (n = 320,000) | AID 2234 | inhibition, % at 11 µM | ZTA-DNA binding, fluorescence polarization | P03206; in the data active = inhibition above about 33%
A number is an active result; i = inactive; nt = no result given; + = active, no number; ! = not active in a repeat.

SMILES	LYPLA1 inh	LYPLA2 counter	EBNA-1 inhibitor	LANA-H2B inh	ZTA DNA inh
O=C(NCc1cccs1)C1CCC(CNS(=O)(=O)c2ccc(Br)s2)CC1 (stereo unspecified)	i	i	i	i	i
CCc1ccc(NC(=O)C(C)Nc2ccc(S(=O)(=O)NC(C)=O)cc2)cc1 (stereo unspecified)	i	i	i	15	i
CC(OC(=O)c1cccc(S(=O)(=O)N2CCCCCC2)c1)C(=O)Nc1ccc(S(N)(=O)=O)cc1 (stereo unspecified)	i	i	i	i	i
Cc1cc(NC(=O)C2CC(=O)N(c3cccc(Cl)c3)C2)no1 (stereo unspecified)	i	i	i	11.1	i
Cc1cc(C)c(NC(=O)CSCc2nc3sc(C)c(C)c3c(=O)[nH]2)c(Cl)c1	i	i	nt	54.7	i
O=C(CSc1nnc(SCc2ccc(Cl)cc2)s1)N/N=C/c1ccc(Cl)cc1Cl	i	i	i	i	i
Nc1nc(Sc2c([N+](=O)[O-])cc(C(F)(F)F)cc2[N+](=O)[O-])n[nH]1	i	i	i	i	i
CCOC(=O)/C=C/[C@H]1CCc2cccc(Cl)c2O1	i	i	nt	i	i
O=C(O)Cc1ccc(O)c(F)c1	i	i	i	47!	i
O=C(c1ccc(Cl)c(S(=O)(=O)NCc2cccnc2)c1)N1CCCC1	i	i	nt	nt	i
CN1CCN(C(=O)C2CC(=O)N(c3ccc(Cl)cc3)C2)CC1 (stereo unspecified)	i	i	i	i	i
CC(Sc1ccsc1[N+](=O)[O-])C(=O)NCc1ccccc1 (stereo unspecified)	i	i	i	22.2	i
C#CCOCCOCCOCCNc1nc(N2CCOCC2)nc(N2CCN(C(=O)CCCCCCCCCCNC(=O)[C@H](CO)n3cc(CCCCCN)nn3)CC2)n1	i	i	i	i	i
CC(C)CCN(C(=O)c1csnn1)C(C(=O)NC1CCCCC1)c1ccc(F)cc1 (stereo unspecified)	i	i	i	i	i
CCOC(=O)C1=C(C)NC2=C(C(=O)c3ccccc32)C1c1ccc(O)cc1 (stereo unspecified)	i	i	i	i	i
CN(C)CC/C=C1\c2ccccc2Sc2ccc(Cl)cc21	i	i	i	i	i
CN(CC(=O)Nc1ccc(Cl)cc1)C1=NS(=O)(=O)c2ccccc21	i	i	nt	27	i
O=[N+]([O-])c1ccc(C(=S)N2CCCC2)cc1	i	i	i	+	i
Cc1ccc(C)n1Cc1ccc(C(=O)O)cc1	i	i	29.3	i	85.0
Cc1ccc(-c2ccc(/C=C(\C#N)C(=O)Nc3cc(C)nn3-c3ccccc3)o2)cc1	i	i	i	23	i
O=C(Nc1cc(C2CC2)nn1-c1ccccc1)c1ccc(F)cc1	nt	nt	nt	i	nt
O=C(O)C1Nc2ccc(OC(F)(F)F)cc2C2C=CCC12 (stereo unspecified)	i	i	i	i	i
CCCC(=NCc1ccccc1)C1=C(O)C(C(=O)OC)C(C)(C)CC1=O (stereo unspecified)	i	i	i	i	i
CCCNC(=O)c1ccc2c(=O)c(O)c(-c3ccc(C)cc3)[nH]c2c1	i	i	i	i	i
Cc1cc(C)c2cc(CN(Cc3ccco3)C(=S)NCC3CCCO3)c(=O)[nH]c2c1 (stereo unspecified)	i	i	i	19.6	i
SMILES	LYPLA1 inh	LYPLA2 counter	EBNA-1 inhibitor	LANA-H2B inh	ZTA DNA inh
CCCCC[C@@H]1C=C(C(=O)O)[C@H](c2ccc(Cl)c(Cl)c2)N1S(=O)(=O)c1ccc(C)cc1	nt	nt	nt	120.0	nt
CCOc1ccccc1OCCCC(=O)Nc1ccc(Cl)c(S(=O)(=O)N2CCOCC2)c1	i	i	nt	30	i
CC(=O)c1ccccc1OCC(O)CN1CCN(CCN2C(=O)c3cccc4cccc(c34)C2=O)CC1 (stereo unspecified)	i	39.1	i	i	i
N#Cc1ccccc1NCc1ccccc1	i	i	i	15.0	i
COCCCn1c(=NC(C)=O)c(C#N)cc2c(=O)n3cccc(C)c3nc21	i	i	i	i	i
COc1ccc(S(N)(=O)=O)cc1C(=O)N(C)CC(=O)Nc1ccc(N2CCOCC2)cc1	i	i	i	i	i
CC1(C)C(C#N)=C(N)OC2=C1C(=O)CCC2	i	i	i	18	i
CCOC(=O)Cc1csc(NC(=O)CSc2nc(C)cc(C)n2)n1	nt	nt	nt	i	nt
CC1CCCCC1NC(=O)Cn1cc([N+](=O)[O-])ccc1=O (stereo unspecified)	i	i	nt	14.9	i
CC(C)=CCc1c2c(c(O)c3c(=O)c4c(oc13)-c1cc(O)c(O)cc1OC4C=C(C)C)C=CC(C)(C)O2 (stereo unspecified)	i	i	i	i	i
Oc1c(N=Nc2ccc(F)cc2)ccc2ccccc12	i	i	i	i	i
C=CCc1ccc(OCc2ccc(C(=O)Nc3ccc(NC(C)=O)cc3)o2)c(OC)c1	i	i	i	i	i
C[C@H](NC(N)=O)C(=O)Nc1ccc(OCc2ccccc2)cc1	i	i	i	12.3	i
CN(CC(=O)Nc1ccccc1Cl)C(=O)COC(=O)c1nc(Cl)c(Cl)c(Cl)c1Cl	i	i	i	i	i
CCCCN1C(=O)C(=O)c2cc(Cl)ccc21	nt	nt	nt	+	nt
N#CCCN1CCN(Cc2ccccc2)CCC1=O	i	i	i	i	i
CN1CCN(c2ccc(-c3cccc(NC(=O)COc4ccc(Cl)cc4)c3)nn2)CC1	i	i	i	i	i
COc1ccc(C)cc1NC(=O)C1CC(=O)N(Cc2ccco2)C1 (stereo unspecified)	i	i	i	13	i
CC(C(=O)Nc1ccc(S(=O)(=O)N2CCCC2)cc1)N1CCN(C(=O)c2ccco2)CC1 (stereo unspecified)	i	i	i	i	i
O=C(c1ccccc1)c1ccc(O)cc1O	i	i	i	44.6	i
Cc1ccc(CN(Cc2ccccc2)C(=S)NCC(=O)NCc2cccnc2)o1	i	i	i	i	i
Cc1ccccc1S(=O)(=O)N1[C@@H](c2ccc(Cl)cc2)C(C(=O)O)=CC[C@H]1c1ccc(Cl)cc1	nt	nt	nt	60.0	nt
CC(=O)c1ccc(NS(=O)(=O)c2c(C)cc(C)cc2C)cc1	i	i	i	18.7	i
N#CC(=C=[N-])/C=C(\C(=O)c1ccccc1)[n+]1ccccc1	i	i	i	21	i
COc1ccc(N(C(=O)c2snc(C(N)=O)c2N)C(C(=O)NC2CCCC2)c2cc(OC)ccc2OC)c(OC)c1 (stereo unspecified)	i	i	i	i	i
SMILES	LYPLA1 inh	LYPLA2 counter	EBNA-1 inhibitor	LANA-H2B inh	ZTA DNA inh
Cc1ccccc1Nc1nnc(SCc2nc3ccccc3c(=O)[nH]2)s1	i	i	i	i	i
CSC(=NC#N)N1CCN(C(=NC#N)SC)CC1	i	i	i	i	i
Cc1ccc(S(=O)(=O)CCC(=O)N(Cc2nnc(-c3ccc(Cl)cc3)o2)C2CC2)cc1	i	i	nt	i	i
Cc1ccccc1C(=O)Nc1ccc2c(C#N)c3nc4ccccc4nc3n2c1	i	i	i	28	i
Cn1c(=O)[nH]c(=O)c2c1nc1n2CCCN1Cc1ccccc1	i	i	i	i	i
N[C@@H](C(=O)N[C@@H]1C(=O)N2C(C(=O)O)=C(Cl)CS[C@H]12)c1ccccc1	i	i	i	i	i
CC1=C(C#N)C(=O)N(C2CCS(=O)(=O)C2)C(=O)/C1=C\c1ccco1 (stereo unspecified)	i	i	63	i	79
CCN(C(=O)CN1CCCC(C)C1)c1c(N)n(Cc2ccccc2)c(=O)[nH]c1=O (stereo unspecified)	nt	nt	nt	13	nt
CC(C(=O)Nc1ccc(S(=O)(=O)N2CCCCC2)cc1)N1CCN(c2ccccn2)CC1 (stereo unspecified)	i	i	i	138.4	i
CC(=O)Nc1ccc(NC(=O)CSc2nnc(-c3ccco3)o2)cc1	i	i	i	20	i

Assay outcomes (PubChem BioAssay)
